Assay results from PubChem BioAssay (NCATS).
Results filed as inconclusive are left out. Where a call stands in place of a potency, no number is given. Calls of active or inactive are those of the source. Unless noted, calls follow the shape of the dose curve; as a rule, active = well fitted curve in the direction sought with a large enough effect; inconclusive = small, poorly fitted or top-dose-only effect, or another doubt; inactive = no such curve, though single readings can be large; an effect the other way counts as inactive or inconclusive.

Experiments:
[1] = qHTS Assay for Identification of Small Molecule Antagonists for NFkB Signaling Pathway (AID 895; active = well fitted inhibition curve with a large enough effect in the signal ratio, with a control signal flat, not every such curve was filed as active; the % refers to the signal ratio; also: potency is read from the fitted curve at half-maximal effect)
How it was run: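 ME-180 NFkB-bla cells (beta-lactamase under NFkB response element), plated overnight, treated with compound then 10 pM TNF alpha (about EC50) for 5 hrs at 37 C. LiveBLAzer FRET read at 460/530 nm emission, 405 nm excitation.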

[2] = qHTS Assay for Identification of Small Molecule Antagonists for Thrombopoietin (TPO) Signaling Pathway (AID 918); conditions: TPO-dependent cell signaling reporter, antagonist mode; also: potency is read from the fitted curve at half-maximal effect; nearly all actives have a fitted effect of over 60% in size
How it was run: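 Murine Ba/F3 cells expressing human TPO receptor and a Glycoprotein IIb promoter-luciferase reporter, IL-3-starved overnight, treated with compound plus TPO at EC50 (26 pM final). After 24 h at 37 C, luminescence read to detect inhibitors.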

[3] = target: Muscarinic acetylcholine receptor M1 (Rattus norvegicus) (UniProt P08482); experiment: qHTS Assay for Antagonists of Acetylcholine Muscarinic M1 Receptor: Measurement of IP-One Response (AID 944); also: nearly all actives have a fitted effect of over 75% in size
How it was run: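 CHO cells stably expressing rat M1, pretreated 10 min with compound, then stimulated 30 min with carbachol at EC80 (200 nM) in LiCl-containing buffer pH 7.4; IP1 accumulation read by HTRF competition (665/620 nm).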

[4] = target: Pyruvate kinase PKM (Homo sapiens) (UniProt P14618); experiment: qHTS Assay for Inhibitors of Human Muscle Pyruvate Kinase (AID 958)
How it was run: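 PKM2, human, >95% pure, 0.1 nM; PEP 0.5 mM (Km), ADP 0.1 mM; 50 mM imidazole pH 7.2, 50 mM KCl, 0.01% Tween 20, 0.05% BSA; 1 h RT; luciferase luminescence readout.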

[5] = qHTS Assay for Identification of Small Molecule Agonists for Thrombopoietin (TPO) Signaling Pathway (AID 917)
How it was run: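 Reporter: GpIIb promoter–luciferase in murine Ba/F3 expressing human TPO receptor. Pre-starved of IL-3 overnight; compounds with 26 pM TPO, 24 hrs, 37 C/5% CO2; luminescence read.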

[6] = target: Luciferin 4-monooxygenase (Photinus pyralis) (UniProt P08659); experiment: Biochemical firefly luciferase enzyme assay for NPC (AID 624030);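 also: purified P. pyralis luciferase at 10 nM with luciferin and ATP substrate; nearly all actives have a fitted effect of over 70% in size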
How it was run: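 Purified P. pyralis luciferase at 10 nM in 50 mM Tris Acetate (final), luminescence read within 5 minutes of enzyme addition to compounds. Activity normalised to PTC124 versus DMSO; concentration-response curves classed by r2, magnitude and activity.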

[7] = S16 Schwann cell viability assay (CellTiter-Glo assay) (AID 624031);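 also: native untransfected S16 rat Schwann cells; cellular ATP luminescence as a viability measure; nearly all actives have a fitted effect of over 70% in size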
How it was run: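 Rat S16 Schwann cells without reporter constructs received compound or DMSO for 24 h at 37 °C under 5% CO2. Cellular ATP was then quantified by CellTiter-Glo luminescence, with vehicle wells defined as 0% activity and cell-free wells as reference.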

PC26 = experiment: qHTS profiling for inhibitors of Plasmodium falciparum proliferation (AID 504749); also: nearly all actives have a fitted effect of over 60% in size; conditions: P. falciparum in erythrocytes, SYBR Green DNA, 72 h; series mostly up to 28.7 µM
How it was run: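 P. falciparum-infected erythrocytes (0.3% parasitemia, 2.5% hematocrit) incubated with compound 72 h at 37 C, 5% CO2. Parasite DNA detected by SYBR Green after lysis, overnight at room temperature; normalised to 0.29 uM artemisinin and DMSO.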

[8] = S16 Schwann cell PMP22 intronic element beta-lactamase assay (AID 624044; calls by dose curve; also: nearly all actives have a fitted effect of over 15% in size); conditions: S16 rat Schwann cells, PMP22 element beta-lactamase FRET, 24 h; ratio activity, negative = inhibition: at 38.3 µM (top of the series)
How it was run: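 Rat S16 Schwann cells with beta-Lac driven by a PMP22 intronic element, compound-treated 24 h at 37 °C. LiveBLAzer FRET B/G read: 460 nm normalized to potassium clavulanate vs DMSO; 535 nm FRET as viability; concentration-effect curves classified.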

Luciferin 4-monooxygenase (Photinus pyralis), sequence (P08659 whole entry, looked up): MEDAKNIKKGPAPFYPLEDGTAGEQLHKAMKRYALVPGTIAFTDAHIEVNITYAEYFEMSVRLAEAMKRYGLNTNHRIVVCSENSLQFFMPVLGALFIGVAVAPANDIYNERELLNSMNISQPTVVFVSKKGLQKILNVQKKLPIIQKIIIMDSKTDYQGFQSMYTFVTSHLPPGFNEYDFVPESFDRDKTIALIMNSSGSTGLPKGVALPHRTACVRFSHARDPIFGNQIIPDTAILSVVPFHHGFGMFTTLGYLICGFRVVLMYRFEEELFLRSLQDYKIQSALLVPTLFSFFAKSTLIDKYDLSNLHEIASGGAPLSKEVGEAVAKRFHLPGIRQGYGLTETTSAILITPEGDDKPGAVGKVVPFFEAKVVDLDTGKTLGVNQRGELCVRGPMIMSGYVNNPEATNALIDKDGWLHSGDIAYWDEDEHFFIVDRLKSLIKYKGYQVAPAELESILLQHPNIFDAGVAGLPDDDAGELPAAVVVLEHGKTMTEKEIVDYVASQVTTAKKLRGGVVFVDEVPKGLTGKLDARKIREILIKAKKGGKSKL
Pyruvate kinase PKM (Homo sapiens), sequence (P14618 whole entry, looked up): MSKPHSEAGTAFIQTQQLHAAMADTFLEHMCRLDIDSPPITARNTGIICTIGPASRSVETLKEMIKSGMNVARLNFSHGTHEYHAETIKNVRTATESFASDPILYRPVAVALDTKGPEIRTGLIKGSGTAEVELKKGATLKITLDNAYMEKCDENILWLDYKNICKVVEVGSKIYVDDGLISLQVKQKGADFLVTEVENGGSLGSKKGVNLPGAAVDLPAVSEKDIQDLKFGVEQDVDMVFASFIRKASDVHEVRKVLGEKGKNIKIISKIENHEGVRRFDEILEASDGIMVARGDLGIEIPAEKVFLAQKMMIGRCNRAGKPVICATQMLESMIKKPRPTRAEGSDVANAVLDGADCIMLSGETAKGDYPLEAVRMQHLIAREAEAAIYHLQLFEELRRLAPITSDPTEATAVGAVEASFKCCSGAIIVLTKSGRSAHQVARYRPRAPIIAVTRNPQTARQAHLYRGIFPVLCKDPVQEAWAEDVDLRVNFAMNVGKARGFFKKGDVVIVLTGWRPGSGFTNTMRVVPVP
Muscarinic acetylcholine receptor M1 (Rattus norvegicus), sequence (P08482 whole entry, looked up): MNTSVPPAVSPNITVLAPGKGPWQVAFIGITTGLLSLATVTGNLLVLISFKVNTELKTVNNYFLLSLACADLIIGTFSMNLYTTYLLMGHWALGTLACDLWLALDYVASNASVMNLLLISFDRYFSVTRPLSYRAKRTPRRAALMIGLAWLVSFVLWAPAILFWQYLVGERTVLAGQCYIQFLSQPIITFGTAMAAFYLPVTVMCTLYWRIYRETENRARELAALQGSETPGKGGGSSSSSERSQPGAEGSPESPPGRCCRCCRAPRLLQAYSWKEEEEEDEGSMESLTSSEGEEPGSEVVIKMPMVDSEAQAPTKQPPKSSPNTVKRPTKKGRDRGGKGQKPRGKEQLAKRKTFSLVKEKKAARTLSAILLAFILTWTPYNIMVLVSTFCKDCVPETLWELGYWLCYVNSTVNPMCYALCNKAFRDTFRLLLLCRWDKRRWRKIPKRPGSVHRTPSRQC

Oc1cc2c(cc1O)[C@H]1c3ccccc3CN[C@@H]1CC2
Potency [1]: 6.31 µM (active)
Potency [2]: 10 µM (active)
Potency [3]: inactive
Potency [4]: inactive

C[C@@H]1O[C@@H](O[C@H]2C[C@@H](O)[C@]3(CO)[C@@H]4[C@@H](O)C[C@]5(C)[C@H](C6=CC(=O)OC6)CC[C@@]5(O)[C@H]4CC[C@@]3(O)C2)[C@H](O)[C@H](O)[C@@H]1O
outcome [5]: inactive

CC1(C)S[C@@H]2[C@H](N)C(=O)N2C1C(=O)O (stereo partly specified)
Potency [6]: inactive
Potency [7]: inactive
Potency (PC26): inactive

[S]=[Sb][S][Sb]=[S]
Potency [6]: inactive
Potency [7]: inactive
Potency [8]: inactive
